This is an account of results in the supplement of paper PMC13380429.

Each structure is given as a SMILES string.

The subject of assay [1] is Vero E6 infected with SARS-CoV-2. The assay can be described thus: morphology score (similarity to uninfected cells); higher = more like uninfected cells. The note with it: 24 h.
Assay [2] shares this test system. The assay can be described thus: SARS-CoV-2 infection rate relative to infected DMSO; higher = more infection, active = 60 or less. The note with it: 24 h.

Regarding `CCC(c1ccccc1)c1c(O)c2ccccc2oc1=O` (configuration not stated) [phenprocoumon] (10 µM), the morphology score in assay [1] came out at 0.0901. Moreover, the SARS-CoV-2 infection rate in assay [2] is 102% (inactive).

For `CN1CCN(C(=O)c2nc3ccc(Cl)cc3[nH]2)CC1` (10 µM), in assay [1], the morphology score worked out at 0.119. The SARS-CoV-2 infection rate in assay [2] is 108% (inactive).

In turn, `Clc1ccc(C2=CCC[C@H]3CC[C@@H]2N3)cn1` (10 µM) gave a morphology score in assay [1] of -0.0924. Further, in assay [2], the SARS-CoV-2 infection rate was 110% (inactive).

`COc1ccc(CN(CCN(C)C)c2ncccn2)cc1` [thonzylamine] (10 µM) registered a morphology score in assay [1] of 0.0251. In assay [2], the SARS-CoV-2 infection rate was 110% (inactive).

Compound `N=C1NC(=O)/C(=C/c2ccc(O)cc2)S1` [mirin] (10 µM) yielded a morphology score in assay [1] of -0.0277. In assay [2], the SARS-CoV-2 infection rate is 112% (inactive).

The compound `COC(=O)Nc1nc2cc(Sc3ccccc3)ccc2[nH]1` [fenbendazole] (0.833333 µM) showed a morphology score in assay [1] of 0.126. In addition, in assay [2], the SARS-CoV-2 infection rate is 106% (inactive).

The compound `C[C@](N)(Cc1ccc(O)c(O)c1)C(=O)O` [methyldopa] (10 µM) gave a morphology score in assay [1] of -0.111. For the same compound, the SARS-CoV-2 infection rate in assay [2] was 97.5% (inactive).

Consider `O=C(Nc1ccc(S(=O)(=O)Nc2ccccc2Cl)c(Cl)c1)c1ccccn1` (10 µM), for which, in assay [1], the morphology score is -0.132. In assay [2], the SARS-CoV-2 infection rate is 114% (inactive).

As to `Cc1ccc(C(C)C)c(O)c1` [thymol] (10 µM), the morphology score in assay [1] was -0.0243. For the same compound, the SARS-CoV-2 infection rate in assay [2] is 112% (inactive).

With `CC(C)N(CCCNC(=O)Nc1ccc(C(C)(C)C)cc1)C[C@H]1O[C@@H](n2ccc3c(N)ncnc32)[C@H](O)[C@@H]1O` (10 µM), in assay [1], the morphology score was -0.157. The SARS-CoV-2 infection rate in assay [2] is 108% (inactive).

For the compound `O=S(=O)(O)c1ccc(O)cc1` [4-phenolsulfonic-acid] (10 µM), the morphology score in assay [1] was -0.0939. In addition, in assay [2], the SARS-CoV-2 infection rate was 114% (inactive).

In assay [1], `CCCCCCCCCCCCCCCc1cccc(OCC(=O)NCCO)c1` (10 µM) gave a morphology score of -0.00804. For the same compound, the SARS-CoV-2 infection rate in assay [2] was 106% (inactive).

Regarding `O=C(NCC(=O)N1CCCC1)Nc1ccc2cnccc2c1` (10 µM), the morphology score in assay [1] is 0.182. Besides, in assay [2], the SARS-CoV-2 infection rate was 98% (inactive).

The compound `CC(C)C[C@H](NC(=O)[C@H](CCCCN)NC(=O)[C@H](CCCNC(=N)N)NC(=O)[C@H](C)NC(=O)[C@H](CO)NC(=O)[C@H](CCCCN)NC(=O)[C@H](CCCNC(=N)N)NC(=O)[C@H](C)NC(=O)CNC(=O)[C@@H](NC(=O)[C@H](Cc1ccccc1)NC(=O)CNC(=O)CNC(=O)[C@@H](N)Cc1ccccc1)[C@@H](C)O)C(=O)N[C@@H](C)C(=O)N[C@@H](CC(N)=O)C(=O)N[C@@H](CCC(N)=O)C(=O)O` [orphanin-fq] (10 µM) registered a morphology score in assay [1] of 0.0454. The SARS-CoV-2 infection rate in assay [2] is 112% (inactive).

`CC[C@@]1(O)C(=O)OCc2c1cc1n(c2=O)Cc2c-1nc1cc(F)c(C)c3c1c2[C@@H](N)CC3` [exatecan-mesylate] (0.833333 µM) had a morphology score in assay [1] of 0.0535. The SARS-CoV-2 infection rate in assay [2] was 110% (inactive).

In the case of `O=C1CCC[C@@H]2[C@H]3CCC[N+]4([O-])CCC[C@@H](CN12)[C@@H]34` (some centres not stated) [oxymatrine] (10 µM), in assay [1], the morphology score was -0.00407. Besides, the SARS-CoV-2 infection rate in assay [2] was 100% (inactive).

In assay [1], `CCN(CC)CCOc1ccc(/C(=C(\Cl)c2ccccc2)c2ccccc2)cc1` [clomifene] (0.833333 µM) registered a morphology score of 0.172. Moreover, in assay [2], the SARS-CoV-2 infection rate is 96.5% (inactive).

Regarding `O=C(CC1NCCCC1O)Cn1cnc2cc(Br)c(Cl)cc2c1=O` (configuration not stated) [halofuginone] (0.833333 µM), the morphology score in assay [1] is -0.082. Further, in assay [2], the SARS-CoV-2 infection rate was 99.5% (inactive).

As for `CCC1(C2=NCCN2)Cc2ccccc2O1` (configuration not stated) [efaroxan] (10 µM), the morphology score in assay [1] is 0.165. For the same compound, in assay [2], the SARS-CoV-2 infection rate is 95% (inactive).

For the compound `O=S(=O)(O)c1ccc2[nH]c(-c3ccccc3)nc2c1` [phenylbenzimidazole-sulfonic-acid] (10 µM), in assay [1], the morphology score is 0.087. The SARS-CoV-2 infection rate in assay [2] was 104% (inactive).

Turning to `CN(C)CCc1c[nH]c2ccc(Cn3cncn3)cc12` [rizatriptan] (10 µM), the morphology score in assay [1] was -0.00598. Further, the SARS-CoV-2 infection rate in assay [2] is 114% (inactive).

`CCC(CC)(CC(=O)Nc1cccc(/C=C/c2nc(C3CCC3)cs2)c1)C(=O)O` [cinalukast] (10 µM) returned a morphology score in assay [1] of 0.068. In addition, in assay [2], the SARS-CoV-2 infection rate was 105% (inactive).

In assay [1], `COc1ccc(CC2NCCc3cc(OC)c(OC)cc32)cc1OC` (configuration not stated) [tetrahydropapaverine] (10 µM) showed a morphology score of -0.026. Also, in assay [2], the SARS-CoV-2 infection rate is 108% (inactive).

Turning to `Cc1cc(I)ccc1Nc1c(C(=O)NOCC2CC2)cc(F)c(F)c1F` (10 µM), the morphology score in assay [1] was 0.0652. Besides, in assay [2], the SARS-CoV-2 infection rate is 113% (inactive).

As for `CN1CCOC(c2ccccc2)c2ccccc2C1` (configuration not stated) [nefopam] (10 µM), the morphology score in assay [1] worked out at 0.0314. For the same compound, in assay [2], the SARS-CoV-2 infection rate is 108% (inactive).

In assay [1], `O=P(O)(O)C(Cl)(Cl)P(=O)(O)O` [clodronic-acid] (10 µM) registered a morphology score of -0.00847. Besides, the SARS-CoV-2 infection rate in assay [2] was 92% (inactive).

Consider `Cc1cc(OCCCS(C)(=O)=O)cc(C)c1-c1cccc(COc2ccc3c(c2)OC[C@H]3CC(=O)O)c1` (10 µM), for which, in assay [1], the morphology score came to 0.0278. Moreover, the SARS-CoV-2 infection rate in assay [2] was 108% (inactive).

`C=CCN1C[C@H](C)N([C@H](c2ccc(C(=O)N(CC)CC)cc2)c2cccc(O)c2)C[C@H]1C` (10 µM) had a morphology score in assay [1] of 0.1. Further, in assay [2], the SARS-CoV-2 infection rate is 105% (inactive).

Regarding `CCCCCC(C)N` (configuration not stated) [tuaminoheptane] (10 µM), in assay [1], the morphology score was -0.092. For the same compound, in assay [2], the SARS-CoV-2 infection rate is 109% (inactive).

In assay [1], `N=C(N)NCc1cccc(I)c1` [iobenguane] (10 µM) gave a morphology score of 0.132. Moreover, the SARS-CoV-2 infection rate in assay [2] is 100% (inactive).

With `CCn1nc(C2CCN(C(=O)CCO)CC2)nc1-c1cnc(N)c(-c2nnc(C(C)(C)C)o2)n1` (0.833333 µM), the morphology score in assay [1] stood at 0.199. In addition, in assay [2], the SARS-CoV-2 infection rate was 94% (inactive).
